This is an account of results in PubChem BioAssay (NCATS).

A short description of assay [1]: Primary qHTS for inhibitors of nuclear receptor binding SET domain protein 2 (NSD2) in an RCH-ACV wild type WT cells (2C) (AID 1645877; also: nearly all actives have a fitted effect of over 70% in size; also: potency is read from the fitted curve at half-maximal effect). (qHTS replaces the single test concentration by a dilution series.)
Assay [2] addresses Luciferin 4-monooxygenase (Photinus pyralis) (UniProt P08659). In words: Primary firefly luciferase (FLuc) qHTS assay for identification of artifact compounds. (AID 1845220). Also: nearly all actives have a fitted effect of over 60% in size.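 As to activity change, negative = inhibition: plate controls were DMSO vehicle for no effect and no enzyme for full effect.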 In a few lines:
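D-luciferin and ATP (10 uM each, final) in Tris acetate buffer pH 7.6 were incubated with compounds for 15 min at room temperature. The reaction was started with 10 nM Photinus pyralis luciferase and luminescence read after 5 min. Percent inhibition was fitted to a 4-parameter Hill equation.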

A short description of assay [3]: Primary fluorescence-based thiol-reactive (MSTI) qHTS assay for identification of artifact compounds. (AID 1845221). Also: nearly all actives have a fitted effect of over 65% in size. Also: potency is read from the fitted curve at half-maximal effect. In a few lines: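 In PBS pH 7.4 with 2% DMSO, each compound met 4 uM MSTI for one hour at ambient temperature, shielded from light, before fluorescence detection.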
For assay [4], the system named is Nanoluciferase (engineered Oplophorus gracilirostris luciferase). Nature of the assay: Primary Nanoluciferase (NLuc) qHTS assay for identification of artifact compounds. (AID 1845222).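 Also: 0% = DMSO and -100% = no enzyme.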 Put shortly:
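Diluted conditioned medium from NLuc-expressing S16 cells treated with compounds for 15 min at room temperature, then Nano-Glo substrate added; luminescence read after 5 min. Percent inhibition versus no-enzyme and DMSO controls fitted to 4-parameter Hill equation.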

Assay [5] is described as follows: Primary redox qHTS assay for identification of artifact compounds. (AID 1845223).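 Also: 0% = DMSO and 100% = reference compound.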 Put shortly:
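Redox-cycling detection via DTT (250 uM final) oxidation coupled to Amplex Red (25 uM)/HRP (250 mU/mL) in HBSS. 15 min preincubation plus 30 min after DTT, room temperature. Ex/Em 525/598 nm; 4-parameter Hill fit against DMSO and 10 uM DA3003.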

The target in assay [6] is Catechol O-methyltransferase (Homo sapiens) (UniProt P21964). In words: Confirmatory Screen for Target Class Profiling of Small Molecule Inhibitors of Methyltransferases (AID 1745852; calls by dose curve; as to activity change, negative = inhibition: % is scaled to controls: 0 for no effect and ±100 for the full control effect). The note with it: MTase-Glo luminescence, SAH detection, recombinant enzyme; measured here: COMT max response; stronger effect = lower value.
Chain of Catechol O-methyltransferase (Homo sapiens) (P21964 whole entry, looked up): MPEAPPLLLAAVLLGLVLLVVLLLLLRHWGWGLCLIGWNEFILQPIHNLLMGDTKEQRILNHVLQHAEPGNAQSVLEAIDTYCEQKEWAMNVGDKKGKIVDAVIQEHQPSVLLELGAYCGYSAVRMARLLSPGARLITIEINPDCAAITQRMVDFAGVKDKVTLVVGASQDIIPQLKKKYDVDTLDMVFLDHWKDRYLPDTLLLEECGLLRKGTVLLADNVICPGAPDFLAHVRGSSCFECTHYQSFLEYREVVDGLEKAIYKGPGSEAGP
For assay [7], the target named is Guanidinoacetate N-methyltransferase (Homo sapiens) (UniProt Q14353). The assay is described as above. As to conditions: activity change, negative = inhibition: at 57.3 µM (top of the series) unless noted.
The target of assay [8] is Nicotinamide N-methyltransferase (Homo sapiens) (UniProt P40261). The description is as above. The note with it: MTase-Glo luminescence, SAH detection, recombinant enzyme; measured here: NNMT max response; stronger effect = lower value.
Chain of Nicotinamide N-methyltransferase (Homo sapiens) (P40261 whole entry, looked up): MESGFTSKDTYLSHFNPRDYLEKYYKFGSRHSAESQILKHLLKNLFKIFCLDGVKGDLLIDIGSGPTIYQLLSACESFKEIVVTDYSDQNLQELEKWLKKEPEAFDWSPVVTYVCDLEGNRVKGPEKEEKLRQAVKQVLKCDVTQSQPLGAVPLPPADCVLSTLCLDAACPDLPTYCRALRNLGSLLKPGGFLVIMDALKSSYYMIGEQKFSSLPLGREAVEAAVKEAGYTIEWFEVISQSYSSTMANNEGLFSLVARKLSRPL
Assay [9] concerns the target Phenylethanolamine N-methyltransferase (Homo sapiens) (UniProt P11086). Described as above. The note with it: MTase-Glo luminescence, SAH detection, recombinant enzyme; measured here: PNMT max response; stronger effect = lower value.
The target in assay [10] is Glutathione peroxidase 1 (Homo sapiens) (UniProt P07203). In words: Primary qHTS Assay for Inhibitors of Recombinant Selenoprotein Glutathione Peroxidase 1 (GPX1) (AID 1845191). Also: nearly all actives have a fitted effect of over 65% in size. In a few lines:
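GR-coupled readout: NADPH consumption tracked by fluorescence, ex 340/em 450 nm, at t=0 and after 15 min at RT. Final mix 10 nM GPX1, 1 mM GSH, 0.5 mM CHP, 0.5 mM NADPH, 100 nM GR, 0.01% BSA, following 30 min enzyme–compound preincubation.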

Assay [11] concerns the target Phospholipid hydroperoxide glutathione peroxidase GPX4 (Homo sapiens) (UniProt P36969). In words: Primary qHTS Assay for Inhibitors of Recombinant Selenoprotein Glutathione Peroxidase 4 (GPX4) (AID 1845192). Also: nearly all actives have a fitted effect of over 65% in size. As to activity change, negative = inhibition: % is scaled to controls: 0 for no effect and ±100 for the full control effect. Put shortly: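 Steps: GPX4 plus compound, 30 min RT; add GR/GSH/NADPH master mix; start with cumene hydroperoxide; read 340/450 nm fluorescence at 0 and 15 min. Finals were 200 nM GPX4, 1 mM GSH, 0.5 mM CHP, 0.5 mM NADPH, 100 nM GR.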

Assay [12] can be described thus: NCATS anti-infectives library activity on HEK293 viability as a counter-qHTS vs the C. elegans viability qHTS (AID 1745854). Also: % is scaled to controls: 0 for no effect and ±100 for the full control effect. In a few lines: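 Cytotoxicity counter-screen to a worm viability qHTS: CellTiter-Glo luminescence read 10 min after reagent addition. Compounds (final up to 41.7 uM, a 1:5 dilution series) incubated 24 hr at 37C with 1,500 HEK293 cells per well; digitonin control.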

Assay [13] is described as follows: NCATS anti-infectives library activity on the primary C. elegans qHTS viability assay (AID 1745855; calls by dose curve). In a few lines: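 GFP read-out by 488 nm laser cytometry at day 0, 3 and 7, gated on object perimeter, area and peak intensity, scored viability of PE254-GFP-FLuc worms exposed to compound in S medium with bacterial capsules at 21 °C.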

Structures are written as SMILES. Records with an inconclusive call do not appear. Calls of active or inactive are those of the source. Unless noted, calls follow the shape of the dose curve; as a rule, active = well fitted curve in the direction sought with a large enough effect; inconclusive = small, poorly fitted or top-dose-only effect, or another doubt; inactive = no such curve, though single readings can be large; an effect the other way counts as inactive or inconclusive.

Chain of Phenylethanolamine N-methyltransferase (Homo sapiens) (P11086 whole entry, looked up): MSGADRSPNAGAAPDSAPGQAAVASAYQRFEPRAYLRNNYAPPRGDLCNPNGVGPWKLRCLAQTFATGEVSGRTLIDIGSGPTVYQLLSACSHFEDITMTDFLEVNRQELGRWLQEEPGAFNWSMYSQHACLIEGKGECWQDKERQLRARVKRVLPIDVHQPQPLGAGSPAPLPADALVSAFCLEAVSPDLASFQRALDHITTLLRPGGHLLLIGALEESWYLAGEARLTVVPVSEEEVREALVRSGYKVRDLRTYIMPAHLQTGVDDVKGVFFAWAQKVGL
Chain of Glutathione peroxidase 1 (Homo sapiens) (P07203 whole entry, looked up): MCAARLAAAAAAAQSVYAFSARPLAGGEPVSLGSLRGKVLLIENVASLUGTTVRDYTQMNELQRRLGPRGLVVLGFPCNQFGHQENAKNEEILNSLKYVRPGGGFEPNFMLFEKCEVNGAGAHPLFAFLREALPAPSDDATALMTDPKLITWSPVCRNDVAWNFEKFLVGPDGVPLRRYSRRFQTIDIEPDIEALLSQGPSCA
Chain of Phospholipid hydroperoxide glutathione peroxidase GPX4 (Homo sapiens) (P36969 whole entry, looked up): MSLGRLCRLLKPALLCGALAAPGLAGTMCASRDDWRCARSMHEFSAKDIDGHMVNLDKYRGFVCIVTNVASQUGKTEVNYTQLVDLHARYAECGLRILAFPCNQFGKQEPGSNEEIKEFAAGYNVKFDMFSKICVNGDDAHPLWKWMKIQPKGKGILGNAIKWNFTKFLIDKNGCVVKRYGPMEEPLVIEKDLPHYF

As to `Cc1ccc(S(=O)(=O)Cc2nc(-c3ccc(C(=O)NCc4cccnc4)cc3)oc2C)cc1`, the Potency in assay [1] was 0.0186 µM (active). In addition, the Potency entry in [2], in assay [3], in [4] and in assay [5] was “inactive” throughout.

For the compound `CNS(=O)(=O)CC1CCC(N(C)c2ncnc3[nH]ccc23)CC1` (stereo unspecified), the activity is -6.68% in assay [6], -58.2% in assay [8] and -84.3% in [9]. Moreover, in assay [7], the activity change, negative = inhibition was -4.35%. For the same compound, the Potency result in assay [10], in assay [11], in [2], in assay [3], in assay [4] and in assay [5] was “inactive” in each case.

As to `C/C=C/c1ccc2c(c1)[C@@H](C)[C@H](c1ccc(O)cc1)O2`, the activity was -8.28% in assay [6], -59.1% in assay [8] and 0.8% in [9]. In addition, the activity change, negative = inhibition in assay [7] stood at 0.447%. The Potency result in assay [10], in [11], in [3] and in assay [4] was “inactive” throughout.

For the compound `O=C(COc1cccc2c(=O)[nH]ccc12)c1ccccc1`, the Potency entry in assay [12], in assay [10], in [11], in assay [2], in assay [3] and in assay [4] was “inactive” in each case. For the same compound, the Potency result in assay [5] is “inactive”.

`CN(C)CCCCC(=O)Nc1ccc(NC(=S)NC(=O)c2ccc(C(C)(C)C)cc2)cc1`: in assay [1], the Potency is 2.3 µM (active). Also, the Potency entry in assay [2], in assay [3], in assay [4] and in [5] was “inactive” each time.

On to `CC(C)c1cccc2c(-c3ccccc3)cc(-c3ccc(-c4ccc(C(=O)O)cc4)[nH]3)nc12`, for which the activity in assay [6] was -3.32%; in [8], -16.3%; in [9], -5.01%. In assay [7], the activity change, negative = inhibition is -5%. For the same compound, the Potency entry in assay [10], in assay [11], in [2], in assay [4] and in assay [5] was “inactive” each time.

As for `C=C(C(=O)O)C1CC(O)C2(C)CCCC(=C)C2C1` (stereo unspecified), the activity in assay [6] was -51%; in assay [8] it was 4.87%; in [9], 3.46%. Also, the activity change, negative = inhibition in [7] was found to be 0%. Besides, the Potency result in [10], in assay [11], in [2], in assay [3], in assay [4] and in assay [5] was “inactive” throughout.

For `COC1=CC(=O)CC(C)C12Oc1cc(OC)cc(O)c1C2=O` (stereo unspecified), the Potency result in [1], in assay [11], in assay [2], in assay [4] and in [5] was “inactive” in each case.

Consider `CC(C)N(CCCCOCC(=O)NS(C)(=O)=O)c1cnc(-c2ccccc2)c(-c2ccccc2)n1`, for which the Potency entry in [10], in assay [11], in [2] and in [3] was “inactive” in each case.

With `CC1=C(C(=O)OCc2ccccc2)C(c2ccc(-c3ccccc3)cc2)NC(=O)N1CCCCCC(=O)O` (stereo unspecified), the values for the activity in assay [6], in assay [8] and in assay [9] were -3.43%, -35.4% and 2.18%, respectively. For the same compound, the activity change, negative = inhibition in assay [7] turned out to be 0%. The Potency entry in [10], in [2], in assay [3], in assay [4] and in assay [5] was “inactive” each time.

On to `Nc1ncnc2c([C@@H]3N[C@H](CO)[C@@H](O)[C@H]3O)c[nH]c12`, for which the Potency result in [12], in assay [10], in [11], in [2], in assay [3] and in assay [4] was “inactive” throughout. The Potency entry in assay [5] was “inactive”.

In the case of `COC(=O)C(C)C1CCC2(C)C(=O)C=CC(C)(O)C2C1O` (stereo unspecified), the Potency entry in assay [1], in [11], in [2], in assay [4] and in assay [5] was “inactive” each time.

`Cc1ccc(-c2ccc3c(ccc4sc5c(c43)NC[C@@H](C)NC5=O)n2)cn1`: in assay [1], the Potency was 16.6 µM (active). Moreover, the Potency entry in assay [2], in assay [3], in [4] and in [5] was “inactive” throughout.

`COC(=O)[C@@]1(c2ccc(C)cc2)C[C@H]1CN1CCC(O)(c2ccccc2)CC1`: the Potency result in [12], in assay [13], in assay [10], in assay [11], in [2] and in assay [3] was “inactive” throughout. Moreover, the Potency entry in assay [4] and in assay [5] was “inactive” throughout.

On to `CCOc1ccc(NC(=S)N2CCC(C(O)(c3ccccc3)c3ccccc3)CC2)cc1`, for which the Potency result in assay [1], in [2], in assay [3], in assay [4] and in [5] was “inactive” each time.

In the case of `COc1cc2c(cc1OC)N1C(=O)C[C@]34C=CCN5CC[C@@H]2[C@@H](CC3)[C@]514`, the activity is -18.8% in [6], 1.78% in assay [8] and 3.88% in [9]. The Potency entry in assay [7], in assay [10], in assay [11], in assay [2], in [3] and in assay [4] was “inactive” each time.

For the compound `COc1ccc(N(C)c2nc(C)nc3ccccc23)cc1`, in assay [1], the Potency was 0.0118 µM (active). Further, the Potency entry in assay [11], in assay [3], in assay [4] and in assay [5] was “inactive” in each case.

On to `CNC(=O)c1ccccc1Nc1nc(Nc2ccc3c(c2OC)CCCC(N2CCN(CCO)CC2)C3)ncc1Cl` (stereo unspecified), for which the Potency in assay [1] was 7.28 µM (active). Also, the Potency result in [11], in assay [3], in assay [4] and in assay [5] was “inactive” each time.

Take `CN(c1ccccc1CNc1nc(Nc2ccc3c(c2)CC(=O)N3)ncc1C(F)(F)F)S(C)(=O)=O`: the activity in [6] is -5.57%; in assay [8] it was -47.3%; in assay [9], -5.42%. Further, the activity change, negative = inhibition in assay [7] was -2.47%. Besides, the Potency result in assay [10], in assay [11], in assay [2], in assay [4] and in assay [5] was “inactive” each time. Besides, the Potency in assay [3] was 10.6 µM (active).
